From PubChem
ClpP mod = qHTS Assay for Activators of ClpP | ATP-dependent Clp protease proteolytic subunit (Bacillus subtilis (strain 168)), P80244 | purified B. subtilis ClpP, FRET peptide cleavage, 20 min | Potency, µM (top dose mostly 57.5 µM), without a hit: at the top dose activity change, negative = active | hit rate 1.9% among 340,000 | AID 651965, 2013; active = well fitted falling curve with a large enough effect; inconclusive = small, poorly fitted or top-dose-only effect; inactive = no such curve, though single readings can be large or run the other way; also: potency is read from the fitted curve at half-maximal effect; the source files actives as falling curves though it sought activators and does not explain the sign; nearly all actives have a fitted effect of over 65% in size
Target sequence (P80244 whole entry, looked up): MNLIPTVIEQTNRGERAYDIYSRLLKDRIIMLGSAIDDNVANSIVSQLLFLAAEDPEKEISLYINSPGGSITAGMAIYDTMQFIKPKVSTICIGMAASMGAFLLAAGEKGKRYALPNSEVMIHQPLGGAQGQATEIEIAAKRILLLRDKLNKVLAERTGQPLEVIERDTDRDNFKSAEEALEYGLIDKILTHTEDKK
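ClpP 10 microg/mL final, pH 8 Tris/KCl buffer with BSA, glycerol, Tween-20; compound pinned in; FRET-FV substrate; RT 20 min; Ex320/Em430; ΔFRET vs ADEP 5.8 microM, DMSO, no enzyme.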
DRD3 agonist = activates the human D3 dopamine receptor. P35462. D3R DiscoveRx beta-arrestin cells, luminescence, 90 min. max activation, %. hit rate 0.58% among 410,000. AID 652048; in the data active = max activation above about 30%; also: 0% is about no effect
Target sequence (P35462 whole entry, looked up): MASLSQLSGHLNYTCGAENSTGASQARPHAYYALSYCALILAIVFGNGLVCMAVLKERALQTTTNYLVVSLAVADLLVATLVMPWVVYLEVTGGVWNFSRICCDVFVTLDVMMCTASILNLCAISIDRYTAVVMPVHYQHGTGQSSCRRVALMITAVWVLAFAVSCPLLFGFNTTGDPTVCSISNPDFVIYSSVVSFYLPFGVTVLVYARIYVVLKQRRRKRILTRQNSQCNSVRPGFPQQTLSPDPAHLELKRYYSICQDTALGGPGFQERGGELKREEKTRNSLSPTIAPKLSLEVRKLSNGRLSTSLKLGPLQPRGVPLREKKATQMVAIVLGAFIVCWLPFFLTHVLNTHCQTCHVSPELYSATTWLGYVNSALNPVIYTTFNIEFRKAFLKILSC
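Cells at 1500/well, incubated overnight, then treated with pinned compounds (dopamine as control) for 90 min at 37 degrees C. DiscoveRx reagent added for 30 - 60 minutes at room temperature; luminescence read.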
DT40 TDP1 CPT = DT40-hTDP1 cell growth loss with CPT | chicken DT40 Tdp1-/-;hTDP1 cells + 20 nM CPT, ATP luminescence, 48 h | Potency, µM (titrated, usually from 46.2 µM), for inactives: at the top dose activity change, negative = growth inhibition, usual class: inhibitors | hit rate 12% among 420,000 | AID 686979; also: potency is read from the fitted curve at half-maximal effect; % is scaled to controls: 0 for no effect and ±100 for the full control effect; nearly all actives have a fitted effect of over 55% in size
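Chicken DT40 Tdp1-/- cells complemented with human TDP1, 400 cells/well, exposed to compounds plus 20 nM camptothecin for at least 48 h at 37 C; viability read as ATP content by CellTiter-Glo luminescence.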
DRD3 antagonist = blocks the human D3 dopamine receptor. P35462. hit rate 2.5% among 360,000. AID 652054. max response, negative = inhibition, %. D3R cells, DiscoveRx beta-arrestin luminescence, antagonist mode; stronger effect = lower value; in the data active = max response below about -50%; inconclusive = no clear call, values can overlap the other calls; also: % is scaled to controls: 0 for no effect and ±100 for the full control effect
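Cells plated overnight at 1500 cells/well, then exposed to library compounds with dopamine controls for 90 minutes at 37 degrees C. DiscoveRx reagent added for 30–60 minutes at room temperature; luminescence read, quantitative HTS format.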
IL-1B inflam inh = inhibitors of inflammasome signaling (IL-1 beta secretion). THP-1 LPS/ATP IL-1B secretion, AlphaLISA, 16 h; stronger effect = lower value. activity change, % at 57.5 µM. hit rate 4.7% among 360,000. AID 743279; in the data active = activity change below about -50%; inconclusive = mostly about -30% to -49%; also: % is scaled to controls: 0 for no effect and ±100 for the full control effect
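Secreted IL-1B measured by AlphaLISA bead assay after 16 h compound exposure of THP-1 cells; compounds (final up to 57.5 uM) added 1 h before LPS (250 ng/mL) and ATP (1.25 mM) stimulation; lower signal means less secretion.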
TDP1 cell noCPT = qHTS for Inhibitors of human tyrosyl-DNA phosphodiesterase 1 (TDP1): qHTS in cells in absence of CPT | DT40 Tdp1-/- hTDP1 cells, no CPT, ATP luminescence, 48 h | hit rate 15% among 420,000 | Potency, µM (highest dose often 46.2 µM), for the others: top-dose activity change, negative = growth inhibition, most hits filed as inhibitors; also: potency is read from the fitted curve at half-maximal effect; % is scaled to controls: 0 for no effect and ±100 for the full control effect; nearly all actives have a fitted effect of over 55% in size
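Camptothecin absent (DMSO only). Human TDP1-complemented DT40 knockout cells, 400 cells/well, 37 °C for minimum 48 hr; ATP measured via CellTiter-Glo, 30 min dark incubation, luminescence.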
An asterisk follows results filed as active; ! = not active in a repeat. This is a sample that favours compounds with a hit; in the whole collection about 21% have one here. Unless noted, calls follow the shape of the dose curve; as a rule, active = well fitted inhibition curve with a large enough effect; inconclusive = small, poorly fitted or top-dose-only effect; inactive = flat fitted curve, though single readings scatter.

Screening Cc1cccc(-n2ncc3c2CCCC3NC(=O)C2CCOCC2)c1C (stereo not given) returned ClpP mod -1%, DRD3 agonist -7, DT40 TDP1 CPT inconclusive, DRD3 antagonist -8, IL-1B inflam inh inactive and TDP1 cell noCPT 15µM*.
Screening CCOC(=O)c1ccccc1NC(=O)Cn1c(=O)n(Cc2ccc(C(=O)NCc3ccc4c(c3)OCO4)cc2)c(=O)c2ccccc21 returned ClpP mod 4%, DRD3 agonist -14, DT40 TDP1 CPT -12% and TDP1 cell noCPT -6%.
Screening CCN(C(=O)c1cc2cc3ccc(OC)cc3nc2o1)c1cccc(C)c1 returned ClpP mod -22%, DRD3 agonist -9, DT40 TDP1 CPT 23µM* and TDP1 cell noCPT 16µM*.
`C=CCc1c(C)nc(-c2ccccc2)nc1N/N=C(\C)c1ccccc1` gave ClpP mod -1%, DRD3 agonist 6, DT40 TDP1 CPT inconclusive, DRD3 antagonist 11, IL-1B inflam inh 6 and TDP1 cell noCPT -18%.
CC(=O)N1c2ccc(S(=O)(=O)N3CCC(C(=O)N4CC(C)CC(C)C4)CC3)cc2CC1C (stereo not given) was read as ClpP mod -1%, DRD3 agonist 7, DT40 TDP1 CPT 21µM*, DRD3 antagonist -1, IL-1B inflam inh -14 and TDP1 cell noCPT inconclusive.
`CCOc1ccc(C=NNC(=O)c2cccc3ccccc23)cc1OCC` gave ClpP mod -6%, DRD3 agonist 3, DT40 TDP1 CPT inconclusive, DRD3 antagonist 10, IL-1B inflam inh 7 and TDP1 cell noCPT 18µM*.
Screening Cc1cnc(CNc2cc(-c3cccc(C#N)c3)ncn2)cn1 returned DT40 TDP1 CPT -10% and TDP1 cell noCPT -11%.
For CC(C)(O)CN(C(=O)c1ccc([N+](=O)[O-])cc1)C1CCCC1 the results were ClpP mod 1%, DRD3 agonist 6, DT40 TDP1 CPT -4%, DRD3 antagonist 15, IL-1B inflam inh -3 and TDP1 cell noCPT -2%.
COc1ccc(C2/C=C\CN(C(=O)c3ccccc3)[C@H](Cc3ccccc3)C(=O)N2Cc2ccc(F)cc2)cc1 (stereo not given in full) was read as ClpP mod -5%, DRD3 agonist -8, DT40 TDP1 CPT 21µM*, DRD3 antagonist 22, IL-1B inflam inh 4 and TDP1 cell noCPT 15µM*.
`CCOc1ccccc1NC(=O)CN1C(=O)CC(c2ccc(C)c(C)c2)=Nc2ccccc21` gave ClpP mod -6%, DRD3 agonist -8, DT40 TDP1 CPT -6% and TDP1 cell noCPT -14%.
Screening O=C(C1CCCN(Cc2ccccc2[N+](=O)[O-])C1)N1CCCC1 (stereo not given) returned ClpP mod 28µM*, DRD3 agonist -14, DT40 TDP1 CPT 22%, DRD3 antagonist -19, IL-1B inflam inh 12 and TDP1 cell noCPT -16%.
CCCc1ccc(C(=O)CCC(=O)NNC(=O)c2ccncc2)cc1 was read as ClpP mod 1%, DRD3 agonist 4, DT40 TDP1 CPT -7%, DRD3 antagonist 10, IL-1B inflam inh 11 and TDP1 cell noCPT 25%.
Cc1ccc(N(C)S(=O)(=O)c2csc(C(N)=O)c2)cc1C was read as ClpP mod 0%, DRD3 agonist 3, DT40 TDP1 CPT -22%, DRD3 antagonist 5, IL-1B inflam inh 0 and TDP1 cell noCPT -13%.
COc1cccc2sc(N(CCCN(C)C)C(=O)COc3ccc(Cl)cc3)nc12 was read as ClpP mod 0%, DRD3 agonist 2, DT40 TDP1 CPT inconclusive, DRD3 antagonist -4, IL-1B inflam inh -27 and TDP1 cell noCPT inconclusive.
`Cc1cccc(OCC(=O)Nc2ccccc2C(=O)OCc2cc(=O)n3nc(C)sc3n2)c1` gave ClpP mod 12%, DRD3 agonist 8, DT40 TDP1 CPT -6% and TDP1 cell noCPT -29%.
For CCOC(=O)c1c(-c2ccc(C)cc2)csc1NC(=O)c1nc(SC(C)C)ncc1Cl the results were ClpP mod 0%, DRD3 agonist 8, DT40 TDP1 CPT 0% and TDP1 cell noCPT 4%.
COc1ccc(Cl)cc1NC(=O)c1c(NCc2sccc2C)sc2c1CCCC2 was read as ClpP mod -1%, DRD3 agonist 0, DT40 TDP1 CPT inconclusive and TDP1 cell noCPT 21µM*.
O=C1CN(S(=O)(=O)c2cc(C(=O)O)ccc2Cl)c2ccccc2N1 was read as DRD3 agonist -12, DT40 TDP1 CPT 15%, DRD3 antagonist -18, IL-1B inflam inh 54 and TDP1 cell noCPT -14%.
`Cc1nonc1C(=O)N1CCCC(Nc2ccc(C(C)C)cc2)C1` (stereo not given) gave ClpP mod 0%, DRD3 agonist 3, DT40 TDP1 CPT 33%, DRD3 antagonist -27, IL-1B inflam inh 0 and TDP1 cell noCPT 2.3µM*.
Cc1ccc(S(=O)(=O)N2CCN(C(=O)c3sccc3-c3ccccc3)CC2)cc1 was read as ClpP mod -14%, DRD3 agonist -6, DT40 TDP1 CPT inconclusive, DRD3 antagonist -14, IL-1B inflam inh 0 and TDP1 cell noCPT 18µM*.
Screening COc1cc(CN(C(=O)c2ccc(Cl)cc2)C2CCS(=O)(=O)C2)cc(OC)c1OC (stereo not given) returned ClpP mod 2%, DRD3 agonist -9, DT40 TDP1 CPT 0% and TDP1 cell noCPT -4%.
`CCC(=O)C1=C(c2ccc(C)cc2)N(C(=O)CC)n2c(nnc2C2CCCCC2)S1` gave ClpP mod 1%, DRD3 agonist 11, DT40 TDP1 CPT inconclusive and TDP1 cell noCPT 26µM*.
`CC(=O)O[C@@H]1[C@@H](O)[C@@H](O)[C@H](Oc2c(-c3ccc(O)cc3)oc3c(CC=C(C)C)c(O)cc(O)c3c2=O)O[C@H]1C` gave ClpP mod 1%, DRD3 agonist 14, DT40 TDP1 CPT inconclusive, DRD3 antagonist 43, IL-1B inflam inh -9 and TDP1 cell noCPT inconclusive.
`CN(C)c1ccc(-c2nc(N(C)Cc3ccco3)c3ccccc3n2)cc1` gave DT40 TDP1 CPT 29µM* and TDP1 cell noCPT 16µM*.
COc1ccc2c(C)c(Cc3ccccc3)c(=O)oc2c1OC was read as ClpP mod 4%, DRD3 agonist -12, DT40 TDP1 CPT inconclusive, DRD3 antagonist 13, IL-1B inflam inh -15 and TDP1 cell noCPT inconclusive.
`COc1cc2ncnc(NCc3cccc(Cl)c3)c2cc1OC` gave ClpP mod -16%, DRD3 agonist -4, DT40 TDP1 CPT 15µM*, DRD3 antagonist 5, IL-1B inflam inh -25 and TDP1 cell noCPT 15µM*.
